From PubChem BioAssay
A selection: hits, their analogues and other compounds. The true share with any hit is near 1.3%.
PriA SSB inh: blocks PriA binding to SSB C-terminal tail | AID 1272365 | AlphaScreen SSBct-PriA binding, biotinylated peptide | inhibition, % at 33 µM | 430,000 tested, 0.6% active; in the data active = inhibition mostly above about 37%, no sharp cut-off; inactive = mostly below about 20%;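 also: plate controls were negative control peptide for no effect and reference peptide for full effect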
TcdB inh: blocks C. difficile toxin B glycohydrolase activity; TcdB glycohydrolase enzymatic assay, plate reader; inhibition, % at 9.99 µM; 350,000 tested, 0.24% active; AID 652162; in the data active = inhibition above about 10%
BH1578 lux ind: inducers of Vibrio cholerae quorum light production without autoinducers. V. cholerae BH1578 lux reporter, luminescence, 6 h. activation, % at 18.7 µM. 350,000 tested, 0.16% active; in the data active = activation mostly above about 9.7%, no sharp cut-off
CCHFV vOTU inh: CCHFV vOTU protease inhibition; Pep-AMC fluorescence; inhibition, % at 11.5 µM; 370,000 tested, 0.55% active; AID 651958; in the data active = inhibition above about 30%; also: 0% = vehicle wells with enzyme and 100% = no enzyme wells
3CLpro inhibitor: SARS-CoV 3CLpro protease inhibition; recombinant SARS-CoV 3CLpro, quenched FRET peptide cleavage; inhibition, % at 6 µM; AID 1706; 290,000 tested, 0.14% active; P0C6X7; in the data active = inhibition above about 12%
VHR inh abs: blocks human VHR1 dual specificity phosphatase; P51452; recombinant VHR phosphatase, pNPP absorbance; inhibition, % at 13.3 µM; 290,000 tested, 0.52% active; AID 1654; in the data active = inhibition above about 50%
Target sequence (P51452 whole entry, looked up): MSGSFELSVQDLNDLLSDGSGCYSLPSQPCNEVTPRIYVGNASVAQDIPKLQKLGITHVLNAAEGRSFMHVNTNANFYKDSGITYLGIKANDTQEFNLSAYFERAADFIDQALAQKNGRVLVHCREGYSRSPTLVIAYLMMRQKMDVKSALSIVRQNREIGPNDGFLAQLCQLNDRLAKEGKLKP
* hit, by the source's call; ! = repeats disagree.

What do the screens show for `CC(=O)Nc1ccc(N2CCCC(C)C2)c([N+](=O)[O-])c1` (stereo not drawn)?
PriA SSB inh: 8.7; TcdB inh: 2.0; BH1578 lux ind: -1.0; CCHFV vOTU inh: -1.9; 3CLpro inhibitor: -0.4; VHR inh abs: 20.8

How did COc1ccc(-c2sc(Nc3ccccc3)n[n+]2-c2ccc(F)cc2)c(C)c1C do in these assays?
PriA SSB inh: 41.9*; TcdB inh: 0.8; BH1578 lux ind: inactive; CCHFV vOTU inh: 8.3; 3CLpro inhibitor: -2.8; VHR inh abs: 32.1

Results for COc1cccc(CN(C(=O)CN2C(=O)c3ccccc3S2(=O)=O)C(C(=O)NCC2CCCO2)c2ccco2)c1 (stereo not drawn) ?
PriA SSB inh: -10.5; TcdB inh: 1.1; BH1578 lux ind: -0.3; CCHFV vOTU inh: -2.1; 3CLpro inhibitor: 0.2; VHR inh abs: 25.2

What do the screens show for `Cc1nn(-c2ccccc2)c2nc(=O)n(-c3ccccc3)cc12`?
PriA SSB inh: -9.9; BH1578 lux ind: -1.4; CCHFV vOTU inh: -0.1; 3CLpro inhibitor: -2.4; VHR inh abs: 55.9*

What do the screens show for `CCCCn1c(-c2cccc3ccccc23)nc2cc3[nH]c(=O)c(C(C)C)nc3cc21`?
PriA SSB inh: 4.3; TcdB inh: 0.2; BH1578 lux ind: -0.8; CCHFV vOTU inh: 5.1; 3CLpro inhibitor: -9.1; VHR inh abs: 32.1

What do the screens show for `COc1ccccc1C1(CNC(=O)Cc2c(C)noc2C)CCOCC1`?
PriA SSB inh: -4.0

What do the screens show for `Cc1cc2cc(CNS(=O)(=O)c3ccc(Br)cc3)ccc2n1C`?
PriA SSB inh: 36.0*

Results for Cc1ccc(S(=O)(=O)c2c(NS(=O)(=O)c3ccccc3)n(CCC(C)C)c3nc4ccccc4nc23)cc1 ?
PriA SSB inh: 26.2

How did COc1ccccc1-n1cc(C(=O)NCC(=O)N2CCN(c3ccccc3)CC2)c2ccccc2c1=O do in these assays?
PriA SSB inh: -13.2; BH1578 lux ind: inactive; CCHFV vOTU inh: 6.1; 3CLpro inhibitor: 1.6; VHR inh abs: 50.8*

What do the screens show for `COc1ccc(/C=C/C(=O)Nc2nc(CN3CCc4ccccc4C3)cs2)cc1OC`?
PriA SSB inh: 8.0

How did Cc1cc(C)n(CC(=O)Nc2ccc(C(C)C)cc2)c(=O)c1-c1nc(-c2ccc(F)cc2)no1 do in these assays?
PriA SSB inh: -1.0

How did O=C(CSc1ncc(-c2ccccc2)[nH]1)Nc1nc2ccccc2s1 do in these assays?
PriA SSB inh: 37.0*

How did O=C(Nc1cccc(-c2csc(Nc3ccc(F)cc3F)n2)c1)c1cnccn1 do in these assays?
PriA SSB inh: -14.0

How did Cc1ccc(C(=O)Nc2nc(-c3ccccn3)cs2)cc1S(=O)(=O)N1CCCCC1 do in these assays?
PriA SSB inh: 64.5*

What do the screens show for `Cc1cccc(C(=O)Nc2nc(-c3ccccn3)cs2)c1C`?
PriA SSB inh: 73.2*

Results for O=C(COc1ccc(Cl)cc1)Nc1ccccc1Cl ?
PriA SSB inh: -3.2; TcdB inh: -0.3; BH1578 lux ind: inactive; CCHFV vOTU inh: 5.4; 3CLpro inhibitor: 2.5; VHR inh abs: 53.9*

What do the screens show for `Cn1c(=O)c2c(nc(NCc3ccc4c(c3)OCO4)n2Cc2ccccc2Cl)n(C)c1=O`?
PriA SSB inh: -6.6; BH1578 lux ind: inactive; CCHFV vOTU inh: -1.4; 3CLpro inhibitor: 1.0; VHR inh abs: -5.8

Results for CCC(C)(C)NC(=O)C(c1ccccc1Cl)N(C(=O)CCC(=O)Nc1cc(C)on1)C1CC1 (stereo not drawn) ?
PriA SSB inh: 49.0*; TcdB inh: 0.1; BH1578 lux ind: -0.3; CCHFV vOTU inh: 8.6; 3CLpro inhibitor: 2.6; VHR inh abs: 21.4

Results for CN(C)C[C@H]1CSCCCN1C(=O)c1cccc2ccccc12 ?
PriA SSB inh: 4.0

How did O=C(c1cccc(F)c1)N(CCCn1ccnc1)c1nc2ccc(Cl)cc2s1 do in these assays?
PriA SSB inh: 52.0*

What do the screens show for `O=C1C=C(N2CCOCC2)c2cccc3cccc1c23`?
TcdB inh: -0.9; BH1578 lux ind: inactive; CCHFV vOTU inh: 10.8

What do the screens show for `Cc1ccc(-c2nnc(-c3cc(-c4ccccc4)nc4ccccc34)o2)cc1`?
PriA SSB inh: -8.0

How did O=C(CCSc1ccc(Cl)cc1)Nc1ccc(F)cc1 do in these assays?
PriA SSB inh: -89.0

What do the screens show for `O=c1c2ccccc2[nH]c(=S)n1CC1CCCO1` (stereo not drawn)?
PriA SSB inh: -3.3; BH1578 lux ind: -0.9; CCHFV vOTU inh: 5.3; 3CLpro inhibitor: -0.7

Results for O=C(CSCCO)Nc1ccc([N+](=O)[O-])cc1 ?
PriA SSB inh: -8.9; TcdB inh: -1.0; BH1578 lux ind: -0.2; CCHFV vOTU inh: 10.4; 3CLpro inhibitor: 3.2; VHR inh abs: 51.7*

What do the screens show for `O=C(NCCn1nc(-c2ccsc2)cc1C1CC1)C1CCOC1` (stereo not drawn)?
PriA SSB inh: 17.0

How did O=C(COc1ccccc1)Nc1ccccc1N1CCCCC1 do in these assays?
PriA SSB inh: -21.7; BH1578 lux ind: 8.3; CCHFV vOTU inh: 6.3; 3CLpro inhibitor: 0.9; VHR inh abs: 14.5

How did O=C(Nc1ccc2c(c1)OCO2)c1ccc(N2CCCC2)c([N+](=O)[O-])c1 do in these assays?
PriA SSB inh: 39.0*; BH1578 lux ind: -0.3; CCHFV vOTU inh: 15.3; 3CLpro inhibitor: -0.2; VHR inh abs: -1.7

What do the screens show for `O=C(CCCS(=O)(=O)c1ccc(Cl)cc1)Nc1nc(-c2ccccn2)cs1`?
PriA SSB inh: 33.0*

How did Cn1cc(C(=O)OCC(=O)NC2CCCCC2)c2ccccc21 do in these assays?
PriA SSB inh: -10.6; TcdB inh: 0.0; BH1578 lux ind: 1.4; CCHFV vOTU inh: 2.9

Results for COc1ccc(OCc2cc(C(=O)NC3CCc4ccccc43)no2)c(Cl)c1 (stereo not drawn) ?
PriA SSB inh: -28.8; TcdB inh: -2.1; BH1578 lux ind: inactive; CCHFV vOTU inh: -4.2; 3CLpro inhibitor: -0.7; VHR inh abs: 9.2

How did Cc1cc2cc(CNC(=S)Nc3ccccc3)ccc2n1C do in these assays?
PriA SSB inh: 66.4

Results for CN(C)c1cccc(NC(=O)CCc2ccccc2)c1 ?
PriA SSB inh: 53.6*; BH1578 lux ind: inactive; CCHFV vOTU inh: 12.4; 3CLpro inhibitor: 2.4; VHR inh abs: -12.2

Results for COc1ccc(CCC(=O)NC(C)c2ccccc2)cc1OC (stereo not drawn) ?
PriA SSB inh: -21.4; TcdB inh: 0.5; BH1578 lux ind: inactive; CCHFV vOTU inh: 1.9; 3CLpro inhibitor: -3.8; VHR inh abs: 56.9*

Results for O=S(=O)(c1ccc(OC(F)(F)F)cc1)N1CCC(N2CC[C@H](O)C2)CC1 ?
PriA SSB inh: 0.0

How did CNC(=O)c1sc(N2N=C3/C(=C\c4ccccc4)CCCC3C2c2ccccc2)nc1C (stereo not drawn) do in these assays?
PriA SSB inh: -5.2; TcdB inh: -0.1; BH1578 lux ind: -8.4; CCHFV vOTU inh: 10.4

Results for CC1CCN(c2c([N+](=O)[O-])nn(-c3ccc4c(c3)OCCO4)[n+]2[O-])CC1 ?
PriA SSB inh: 40.1*; BH1578 lux ind: -0.3; CCHFV vOTU inh: -4.6; 3CLpro inhibitor: 0.7; VHR inh abs: -5.5

Results for COc1ccccc1C1=NNC(=NCc2ccccc2)SC1 ?
PriA SSB inh: 15.5; TcdB inh: 10.1*; BH1578 lux ind: -0.3; CCHFV vOTU inh: 1.9; 3CLpro inhibitor: -3.8; VHR inh abs: 21.7

Results for O=C(N/C(=C/c1ccc([N+](=O)[O-])cc1)C(=O)N1CCCC1)c1ccccc1 ?
PriA SSB inh: -4.0; TcdB inh: 0.2; BH1578 lux ind: -15.6; CCHFV vOTU inh: 12.8; 3CLpro inhibitor: 1.9; VHR inh abs: -11.2
